Screening data (PubChem BioAssay)
Shown are actives, neighbours in structure and some others; about 19% of the full set was active somewhere.
TDP1 cell noCPT: qHTS for Inhibitors of human tyrosyl-DNA phosphodiesterase 1 (TDP1): qHTS in cells in absence of CPT; DT40 Tdp1-/- hTDP1 cells, no CPT, ATP luminescence, 48 h; Potency, µM (highest dose often 46.2 µM), inactives show top-dose activity change, negative = growth inhibition, usual class: inhibitors; 420,000 compounds, 15% hits; AID 686978, 2013; further: potency means the concentration at half of the fitted maximal effect; nearly all actives have a fitted effect of over 55% in size
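Chicken DT40 Tdp1-/- cells complemented with human TDP1, screened without camptothecin (DMSO vehicle only), 400 cells/well. Compounds pin-transferred, cells incubated at 37 °C for at least 48 hr. Growth read as ATP-dependent luminescence (CellTiter-Glo, 30 min at RT).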
ELG1 DNA repair: ELG1-dependent DNA repair inhibition; HEK293T ELG1-luciferase reporter, luminescence, 16 h; DNA damage induced by 5-fluorouridine; Potency, µM (doses to about 46.1 µM), for inactives: at the highest dose activity change, negative = inhibition, actives largely listed as inhibitors; 330,000 compounds, 2.3% hits; AID 504467; further: potency means the concentration at half of the fitted maximal effect; nearly all actives have a fitted effect of over 55% in size
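Cells (2,000 per well) received 5-fluorouridine plus test compound or DMSO and were incubated 16 hr at 37 °C, 5% CO2. Luciferase activity was read by luminescence 30 min after ONE-Glo addition; signal suppression marked inhibition of damage-induced ELG1 function.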
HT1080 IDH1KD tx: HT-1080 IDH1 knockdown cell toxicity (counter line) | HT-1080 IDH1 knockdown viability, ATP luminescence, 48 h | Potency, µM (series often up to 46.1 µM), for inactives: at the highest dose activity, negative = toxicity, hits mostly cytotoxic | 360,000 compounds, 2% hits | AID 686971;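 further: potency means the concentration at half of the fitted maximal effect; 0% = DMSO wells and -100% = cell-free medium wells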
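CellTiter-Glo luminescence after 48 h compound exposure at 37 degrees C of IDH1-knockdown HT-1080 cells in 5% FBS RPMI. %Activity scaled between DMSO wells and cell-free media wells, with curves fitted and assigned curve classes.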
DT40 TDP1 CPT: DT40-hTDP1 cell growth loss with CPT; chicken DT40 Tdp1-/-;hTDP1 cells + 20 nM CPT, ATP luminescence, 48 h; 420,000 compounds, 12% hits; Potency, µM (top dose mostly 46.2 µM), for inactives: at the top dose activity change, negative = growth inhibition, usual class: inhibitors; further: potency means the concentration at half of the fitted maximal effect; nearly all actives have a fitted effect of over 55% in size
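Chicken DT40 Tdp1-/- cells stably complemented with human TDP1 were seeded at 400 cells/well in medium containing 20 nM camptothecin, exposed to pin-transferred compounds, and grown at 37 °C for at least 48 hr. Viability was read as ATP luminescence.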
HT1080-NT tox: kills 2HG-producing HT-1080-NT fibrosarcoma cells; HT-1080-NT fibrosarcoma viability, CellTiter-Glo ATP luminescence, 48 h; Potency, µM (titrated, usually from 46.1 µM), for inactives: at the highest dose activity, negative = less viability, actives largely listed as cytotoxic; 360,000 compounds, 1.6% hits;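 further: NT is the 2HG producing partner of a matched IDH1 knockdown line; potency means the concentration at half of the fitted maximal effect; 0% = DMSO-treated cells and -100% = media-only wells without cells; nearly all actives have a fitted effect of over 55% in size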
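Viability by CellTiter-Glo luminescence after 48 h compound exposure at 37C of HT-1080-NT cells (750/well, RPMI, 5% FBS). % activity scaled between DMSO wells and medium-only wells, then curve-fitted and categorized by curve class.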
IL1B secr inh: blocks inflammasome-driven IL-1 beta release | THP-1 LPS/ATP IL-1B secretion, AlphaLISA, 16 h; stronger effect = lower value | activity change, % at 57.5 µM | 360,000 compounds, 4.7% hits; in the data active means activity change below about -50%; inconclusive means mostly about -30% to -49%
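THP-1 cells pretreated 1 hr with compounds (up to 57.5 uM final), then stimulated with LPS (250 ng/mL final) plus ATP (1.25 mM final); secreted IL-1B measured by AlphaLISA after 16 hr, decreased signal indicating inhibition.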
* hit, by the source's call; ? = inconclusive; nt = no result shown; [ ] = remark or other dose. Unless noted, the call rests on the fitted dose curve; in most records, active means well fitted curve in the direction sought with a large enough effect; inconclusive means small, poorly fitted or top-dose-only effect, or another doubt; inactive means no such curve, though single readings can be large; an effect the other way counts as inactive or inconclusive. Unless noted, on the % scale 0 is the no-effect control and ±100 the full control effect.

SMILES	TDP1 cell noCPT	ELG1 DNA repair	HT1080 IDH1KD tx	DT40 TDP1 CPT	HT1080-NT tox	IL1B secr inh
CC(C)(C)NC(=O)C(c1ccc(C(F)(F)F)cc1)n1c(=O)c(-c2cc3ccccc3[nH]2)nc2ccccc21 (stereo unspecified)	?	nt	21µM*	?	?	150
CC(C(=O)NCCc1ccc(Cl)cc1)n1c(=O)c2cccn2c2cccnc21 (stereo unspecified)	18µM*	-4%	-11%	?	-11%	-3
COc1ccc(C)cc1N(C)C(=O)Cc1c(C(=O)O)n(C)c2ccccc12	5.2µM*	-6%	0%	0%	10%	10
Cc1cccc2cc(CN(CCCN3CCOCC3)Cc3nnnn3C(C)(C)C)c(=O)[nH]c12	-2%	5%	-4%[9.24 µM]	-23%	-1%	-10
C#CCOCCOCCOCCNc1nc(N2CCN(C(=O)CCCCCCCCCCNC(=O)[C@H](CCCCN)n3cc(CCO)nn3)CC2)nc(N2CCN(C(=O)CCCCCCCCCCNC(=O)[C@@H]([C@H](C)O)n3cc(C)nn3)CC2)n1	?	?	-29%	?	-15%	-71*
COc1ccc(C(=O)N2c3ccc(F)cc3CCC2C)cc1OC (stereo unspecified)	?	-20%	-1%	?	-3%	-12
COc1cccc(/C=C2\CCc3ccccc3C2=O)c1	?	?	?	?	?	-6
O=C(CC1CCCC1)NCCS(=O)(=O)N1CCN(c2ccccc2F)CC1	?	-21%	-14%	?	-11%	13
COCCN(C(=O)c1ccc(N(C)S(=O)(=O)c2ccc(C)cc2)cc1)c1c(N)n(CC(C)C)c(=O)[nH]c1=O	12%	nt	-1%	-6%	-1%	-13
CCc1cc(C(=O)NC2CCCc3c2cnn3-c2ccc(F)cc2F)no1 (stereo unspecified)	18µM*	nt	-10%	21µM*	0%	36
Cc1ccc(C)c(-c2cc(C(=O)Nc3sc(C)c(C)c3C(N)=O)c3ccccc3n2)c1	?	18µM*	?	21µM*	?	?
COc1ccc2c(c1)c1c(c(=O)n(-c3ccc(OC)c(OC)c3)c(=O)n1Cc1ccc(C)cc1)n2C	-14%	nt	nt	-25%	nt	nt
O=C(CSc1cccc2cccnc12)N/N=C/c1ccc(F)cc1	-16%	1%	-7%	-8%	-8%	-15
c1ccc(Cn2nnnc2C(c2ccccc2)N2CCN(c3nc4ccccc4s3)CC2)cc1 (stereo unspecified)	?	15%	14%	?	11%	-14
COc1cccc(NC(=O)C(=O)NCC(c2cccnc2)N2CCN(c3ccccc3)CC2)c1 (stereo unspecified)	18µM*	nt	nt	?	nt	nt
COc1ccc(-c2n[nH]c(C(F)(F)F)c2-c2cc3ccccc3o2)c(O)c1	15µM*	-15%	?	13µM*	?	-54*
CCn1c(SCC(=O)Nc2cccc(S(=O)(=O)N(C)c3ccccc3)c2)nnc1C1CC1	?	-6%	-2%	?	-8%	4
O=C(N/N=C/c1cccc(O)c1)c1cc(-c2ccc3c(c2)OCO3)n[nH]1	21µM*	?	?	21µM*	?	-11
CCC1CCc2c(sc3ncnc(N4CCOCC4)c23)C1 (stereo unspecified)	18µM*	?	-1%	?	-13%	0
O=C(N/N=C/c1cccc([N+](=O)[O-])c1)c1c[nH]c2ccccc12	?	4%	-7%	-16%	-14%	-12
ClCc1nnc(-c2ccccc2)o1	26µM*	?	-6%	?	-29%	-88*
